Measurements reported in PubChem BioAssay.
Several values for one entry are separate records, joined by “and”; a condition that tells them apart may be missing. Equal values may be shown once. Results filed as inconclusive are left out. For some of these results: Entries with a potency or affinity are not part of this list. Activity calls are given as the source filed them. Unless noted, the rule behind the calls is not given here.

What was measured:
[1] = antimalarial activity against Dd2 strain (AID 2302;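 active = growth inhibition above 50% at the single 2 µM test dose, taken to imply half-maximal potency below 2 µM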;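 note: 0% = DMSO untreated growth and 100% = chloroquine plus artemisinin killed control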); settings: P. falciparum Dd2 in RBCs, LDH growth readout, 72 h; at 2 µM; stronger effect = higher value
[2] = human hepatoma cell viability loss – ATP luminescence, cytotoxicity control for P. falciparum antimalarial project, primary screen (AID 2303;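 active = inhibition above 50%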;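 note: 0% = DMSO wells and 100% = digitonin-killed cells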); settings: HepG2 viability, 24-48 h, at 10 µM, stronger effect = higher value
[3] = target: L-lactate dehydrogenase (Plasmodium falciparum (isolate CDC / Honduras)) (UniProt Q27743); assay: PfLDH activity inhibition – cell lysate, 3D7 strain, counter-screen for P. falciparum growth inhibition project (AID 2304);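 note: 0% = vehicle and 100% = reference inhibitor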; settings: P. falciparum 3D7 crude extract, LDH APAD/NBT absorbance; at 2 µM; stronger effect = higher value
[4] = inhibition of 3D7 malaria parasite growth – strain 3D7 (AID 2306);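 note: 0% = DMSO wells and 100% = chloroquine plus artemisinin control wells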; settings: P. falciparum 3D7 erythrocytic growth, LDH absorbance, 72 h; at 2 µM; stronger effect = higher value
[5] = target: Calcium-dependent protein kinase 1 (Plasmodium falciparum (isolate 3D7)) (UniProt P62344); assay: PfCDPK1 kinase inhibitors, biochemical, TCAMS library (AID 1159585; cut-off not given, nearly all actives have IC50 up to about 0.98 µM;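 note: inhibitors leave more ATP so luminescence rises with inhibition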); settings: recombinant PfCDPK1, Kinase-Glo ATP depletion luminescence
[6] = target: Plasmodium falciparum protein kinase 6 (PK6, PF3D7_1337100) (UniProt Q8IDW1); assay: PfPK6 kinase inhibitors, biochemical, TCAMS library (AID 1159586); settings: recombinant PfPK6, Kinase-Glo ATP depletion luminescence
[7] = target: Protein kinase 7 (PK7), Plasmodium falciparum 3D7 (PF3D7_0213400) (UniProt Q7YTF7); assay: inhibition of Plasmodium PK7 catalytic activity – biochemical, TCAMS antimalarial set, Kinase-Glo luminescence (AID 1159587); settings: recombinant PfPK7, Kinase-Glo ATP depletion luminescence
[8] = target: Calcium-dependent protein kinase 4 (Plasmodium falciparum (isolate 3D7)) (UniProt Q8IBS5); assay: PfCDPK4 kinase inhibitors, biochemical, TCAMS library (AID 1159588; cut-off not given, nearly all actives have IC50 up to about 0.91 µM); settings: recombinant PfCDPK4, Kinase-Glo ATP depletion luminescence
[9] = tested on: Aerobactin synthetase IucA (Klebsiella pneumoniae); assay: inhibition of K. pneumoniae IucA enzyme – biochemical, Tocris library, absorbance (AID 1345561); settings: purified IucA enzyme assay, absorbance (OD) read-out; stronger effect = lower value;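 tested at 8 µM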;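 note: 100% = enzyme without compound and 0% = no enzyme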
[10] = viability loss with induced miR-34 in A549 – imaging, A549 dox-inducible miR-34, nuclei and caspase counts, primary screen (AID 1347080;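 active = compounds whose cell count with miR-34 switched on is under 0.7 times the count with it off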); settings: A549 miR-34 inducible, Hoechst nuclei count, 48 h
[11] = galactose survival enhancers in mitochondrial complex I cybrids – cell-based, galactose medium, ATP luminescence, primary screen (AID 1645843;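 active = z-score of at least 1.8 in each of two replicates, scored against plate mean and spread of sample wells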;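 note: positive z means more ATP and so rescue of galactose-driven cybrid death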); settings: complex I mutant cybrid cells, 72 h, stronger effect = higher value
[12] = viability loss in pontine glioma line – cell-based, SU-DIPG-XVII, MIPE5.0, CellTiter-Glo, qHTS, dose response (AID 1347060; cut-off not given, nearly all actives have AC50 up to about 26 µM;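 note: cells exposed to compound for 48 hours before viability readout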); settings: CellTiter-Glo ATP luminescence
[13] = viability loss in pontine glioma line – cell-based, SU-DIPG-XIII, MIPE4.0, CellTiter-Glo, qHTS, dose response (AID 1347061; cut-off not given, nearly all actives have AC50 up to about 37 µM;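 note: cells exposed to compound for 48 hours before readout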); settings: CellTiter-Glo ATP luminescence
[14] = viability loss in pontine glioma line – cell-based, JHH-DIPG-1, MIPE4.0, CellTiter-Glo, qHTS, dose response (AID 1347062; cut-off not given, nearly all actives have AC50 up to about 27 µM;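 for AC50: cells exposed to compound for two days before readout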); settings: JHH-DIPG-1 viability, CellTiter-Glo ATP luminescence
[15] = viability loss in pontine glioma line – cell-based, SU-DIPG-IV, MIPE4.0, CellTiter-Glo, qHTS, dose response (AID 1347063; cut-off not given, nearly all actives have AC50 up to about 30 µM;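 note: compound exposure lasted 48 hours before the viability readout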); settings: CellTiter-Glo ATP luminescence
[16] = viability loss in pontine glioma line – cell-based, SU-DIPG-XIII, MIPE5.0, CellTiter-Glo, qHTS, dose response (AID 1347064; cut-off not given, nearly all actives have AC50 up to about 23 µM;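 note: cells exposed to compound for 48 hours before the viability read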); settings: CellTiter-Glo ATP luminescence
[17] = viability loss in pontine glioma line – cell-based, SU-DIPG-XXV, MIPE5.0, CellTiter-Glo, qHTS, dose response (AID 1347065; cut-off not given, nearly all actives have AC50 up to about 26 µM;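 note: cells exposed to compound for 48 hours before ATP readout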); settings: CellTiter-Glo ATP luminescence
[18] = growth inhibition of DIPG cells – cell-based, MIPE4.0 library, CellTiter-Glo luminescence, qHTS (AID 1347066; cut-off not given, nearly all actives have AC50 up to about 30 µM;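 note: cells exposed to compound for 48 hours before readout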); settings: SU-DIPG-VI viability, CellTiter-Glo ATP luminescence
[19] = JHH-DIPG-1 glioma cell viability, MIPE5.0 library, CellTiter-Glo luminescence, qHTS (AID 1347067; cut-off not given, nearly all actives have AC50 up to about 26 µM;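 note: cells exposed to compound for 48 hours before readout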); settings: JHH-DIPG-1 glioma viability, CellTiter-Glo ATP luminescence
[20] = growth inhibition of DIPG cells – cell-based, MIPE5.0 library, qHTS (AID 1347068; cut-off not given, nearly all actives have IC50 up to about 30 µM;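 note: cells exposed to compound for 48 hours before viability readout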); settings: SU-DIPG-XXV viability
[21] = MELAS cybrid and Rieske KO viability enhancers – cell-based, MELAS cybrids, Rieske KO mouse fibroblasts, CellTiter-Glo, primary screen (AID 1508586;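 active = mean z-score across replicates of 1.96 or higher in either the MELAS or the Rieske mutant cell line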;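 note: z relative to plate mean and SD of compound and empty wells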); settings: low glucose
[22] = compounds altering circadian rhythm period length – cell-based, LOPAC library, luminescence reporter (AID 2774); settings: circadian reporter cells, at 7 µM, actives lie on both sides;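 note: values are relative to mean of DMSO wells on each plate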
[23] = tested on: Hepatitis C virus NS3 helicase; assay: blockers of NS3h binding to ssDNA – biochemical, fluorescence polarization, LOPAC1280 library, primary screen (AID 687035; in the data active = inhibition above about 37%); settings: Purified HCV NS3 helicase, Cy5-dT15 ssDNA binding fluorescence polarization; stronger effect = higher value; concentration not given here
[24] = compounds altering Cy5-DNA-NS3h complex signal – biochemical, LOPAC1280, artefact control for HCV NS3 helicase inhibitor project (AID 687037); settings: Cy5-DNA-NS3h complex fluorescence interference counterscreen
[25] = P. berghei load reduction in hepatocytes – cell-based, HepG2, luciferase luminescence, HepG2 viability, primary screen (AID 624349; in the data active = parasite load remaining mostly below about 12%, no sharp cut-off; inactive = mostly above about 10%;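 note: 100% = mean of DMSO negative control wells on the same plate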); settings: P. berghei liver stage in HepG2, luciferase luminescence, concentration not given here; parasite load remaining: stronger effect = lower value; viability: measured here: HepG2 viability without parasites
[26] = stronger effect = lower value, cell number ratio, induced over uninduced
[27] = measured here: relative caspase fold change +Dox/-Dox
[28] = measured here: total cells with miR-34 induction, stronger effect = lower value
[29] = measured here: total cells without miR-34 induction
[30] = MELAS cybrid survival, CellTiter-Glo 48 h, stronger effect = higher value
[31] = Rieske KO mouse fibroblast survival, CellTiter-Glo 72 h

Chain of L-lactate dehydrogenase (Plasmodium falciparum (isolate CDC / Honduras)) (Q27743 whole entry, looked up): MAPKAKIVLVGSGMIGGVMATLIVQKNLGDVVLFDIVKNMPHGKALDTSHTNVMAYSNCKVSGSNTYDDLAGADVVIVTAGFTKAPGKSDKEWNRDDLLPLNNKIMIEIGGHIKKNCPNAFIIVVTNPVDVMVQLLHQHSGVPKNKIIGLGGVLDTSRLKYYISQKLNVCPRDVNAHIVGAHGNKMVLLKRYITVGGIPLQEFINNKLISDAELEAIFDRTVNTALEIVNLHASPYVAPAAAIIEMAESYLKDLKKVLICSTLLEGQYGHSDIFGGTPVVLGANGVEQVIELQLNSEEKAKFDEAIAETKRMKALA
Chain of Calcium-dependent protein kinase 1 (Plasmodium falciparum (isolate 3D7)) (P62344 whole entry, looked up): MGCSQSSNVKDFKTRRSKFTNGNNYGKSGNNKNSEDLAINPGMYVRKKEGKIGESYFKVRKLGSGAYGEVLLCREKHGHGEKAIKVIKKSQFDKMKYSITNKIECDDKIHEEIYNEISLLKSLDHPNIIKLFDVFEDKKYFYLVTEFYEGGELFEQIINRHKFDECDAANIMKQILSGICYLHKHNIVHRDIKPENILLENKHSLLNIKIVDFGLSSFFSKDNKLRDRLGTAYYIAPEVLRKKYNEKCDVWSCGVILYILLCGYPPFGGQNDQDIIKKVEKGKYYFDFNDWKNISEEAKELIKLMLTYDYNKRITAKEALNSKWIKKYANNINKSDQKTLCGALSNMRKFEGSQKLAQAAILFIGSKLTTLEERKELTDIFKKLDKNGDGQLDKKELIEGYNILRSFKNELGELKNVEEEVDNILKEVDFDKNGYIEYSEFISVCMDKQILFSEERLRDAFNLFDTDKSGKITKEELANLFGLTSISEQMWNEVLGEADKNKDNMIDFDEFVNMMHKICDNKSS
Chain of Protein kinase 7 (PK7), Plasmodium falciparum 3D7 (PF3D7_0213400) (Q7YTF7 1-343): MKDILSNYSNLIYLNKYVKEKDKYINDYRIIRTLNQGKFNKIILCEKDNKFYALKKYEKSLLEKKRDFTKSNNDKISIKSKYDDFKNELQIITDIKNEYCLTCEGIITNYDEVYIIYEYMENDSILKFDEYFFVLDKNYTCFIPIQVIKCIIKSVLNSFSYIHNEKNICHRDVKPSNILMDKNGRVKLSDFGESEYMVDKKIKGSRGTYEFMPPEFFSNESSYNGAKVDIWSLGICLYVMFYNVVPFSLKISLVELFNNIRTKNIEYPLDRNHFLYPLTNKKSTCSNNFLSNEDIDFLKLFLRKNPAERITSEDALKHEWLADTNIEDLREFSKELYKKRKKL
Chain of Plasmodium falciparum protein kinase 6 (PK6, PF3D7_1337100) (Q8IDW1 1-305): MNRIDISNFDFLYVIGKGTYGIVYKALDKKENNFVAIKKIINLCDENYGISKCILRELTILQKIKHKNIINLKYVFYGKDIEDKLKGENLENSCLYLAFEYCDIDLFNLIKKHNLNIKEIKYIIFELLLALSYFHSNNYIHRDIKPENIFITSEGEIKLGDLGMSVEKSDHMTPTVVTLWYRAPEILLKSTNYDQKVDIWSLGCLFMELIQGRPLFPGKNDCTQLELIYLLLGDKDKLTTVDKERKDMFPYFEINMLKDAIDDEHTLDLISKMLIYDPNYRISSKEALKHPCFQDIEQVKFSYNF
Chain of Calcium-dependent protein kinase 4 (Plasmodium falciparum (isolate 3D7)) (Q8IBS5 whole entry, looked up): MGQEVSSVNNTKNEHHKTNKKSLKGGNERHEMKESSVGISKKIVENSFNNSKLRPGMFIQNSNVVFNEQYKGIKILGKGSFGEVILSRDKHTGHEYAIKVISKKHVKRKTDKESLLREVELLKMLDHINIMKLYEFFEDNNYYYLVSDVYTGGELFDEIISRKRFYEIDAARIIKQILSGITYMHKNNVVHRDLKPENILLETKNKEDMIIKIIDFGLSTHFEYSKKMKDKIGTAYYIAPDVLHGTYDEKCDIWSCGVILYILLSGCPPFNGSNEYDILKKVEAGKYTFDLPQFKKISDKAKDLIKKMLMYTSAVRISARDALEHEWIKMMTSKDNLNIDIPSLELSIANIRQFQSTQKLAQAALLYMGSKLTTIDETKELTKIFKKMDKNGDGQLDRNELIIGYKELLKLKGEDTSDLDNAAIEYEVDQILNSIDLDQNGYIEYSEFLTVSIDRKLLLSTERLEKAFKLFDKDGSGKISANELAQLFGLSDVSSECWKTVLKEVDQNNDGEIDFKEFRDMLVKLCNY

O=C1Nc2cccc3c2C1(CCCCN1CCC(c2cc4ccncc4[nH]2)CC1)CCC3 (stereo not drawn)
active: growth inhibition [4] 97% and 99%
inactive: growth inhibition [1] -2% and -4% | inhibition [2] -1% and -8% | inhibition [3] -3% | outcome [5] | outcome [6] | outcome [7] | outcome [8]

Nc1nc(NCC2CCC(CNS(=O)(=O)c3cccc4ccccc34)CC2)nc2ccccc12 (stereo not drawn)
inactive: growth inhibition [1] 42% | inhibition [2] 9% | inhibition [3] 7% | outcome [5] | outcome [6] | outcome [7] | outcome [8] | remaining activity [9] 92.3% | fold change [10, 26] 0.954 | z-score [11] -0.705
active: growth inhibition [4] 97%
322: cell count [10, 28]
338: cell count [10, 29]
0.891: fold change [10, 27]

CCc1ccc(OCc2ccccc2C(=O)Nc2ccc3nc(C)cc(N)c3c2)cc1
inactive: inhibition [3] 0% | outcome [5] | outcome [6] | outcome [7] | outcome [8] | remaining activity [9] 108% | fold change [10, 26] 0.988 and 0.896 | z-score [21, 30] -0.512 | z-score [11] -0.7
1390 and 202: cell count [10, 29]
1.57 and 0.955: fold change [10, 27]
active: growth inhibition [1] 74% | inhibition [2] 98% | growth inhibition [4] 99% | AC50 [12] 9.34 µM | AC50 [13] 11.8 µM | AC50 [14] 3.32 µM | AC50 [15] 3.32 µM | AC50 [16] 7.42 µM | AC50 [17] 8.33 µM | AC50 [18] 8.33 µM | AC50 [19] 5.25 µM | IC50 [20] 9.34 µM
0.826: z-score [21, 31]
1370 and 181: cell count [10, 28]

CCN(CC)C(=NCCCCCCN=C(NC(N)=NCc1cccc(Cl)c1)N(CC)CC)NC(N)=NCc1cccc(Cl)c1
active: growth inhibition [1] 99% | growth inhibition [4] 99%
inactive: inhibition [2] 17% | inhibition [3] -8% | outcome [5] | outcome [6] | outcome [7] | outcome [8]

O=C(Nc1cccc(-c2ccc(-c3nc4ccc(F)cc4[nH]3)cc2)c1)c1cccnc1
active: growth inhibition [1] 92% | growth inhibition [4] 101%
inactive: inhibition [2] 27% | inhibition [3] -4% | outcome [5] | outcome [6] | outcome [7] | outcome [8]

OC(CN1CCN(c2cccc(Cl)c2)CC1)C(c1ccccc1)c1ccccc1 (stereo not drawn)
0.565: z-score [21, 31]
0.676 and 0.73: fold change [10, 27]
8580 and 6630: cell count [10, 28]
inactive: growth inhibition [1] 4% | inhibition [2] -2% | inhibition [3] -2% | period change [22] -0.085 h | inhibition [23] -4% | fluorescence ratio (interference) [24] 0.9 | outcome [5] | outcome [6] | outcome [7] | outcome [8] | remaining activity [9] 112% | outcome [14] | fold change [10, 26] 0.897 and 1 | z-score [21, 30] -0.304 | z-score [11] -0.82
9570 and 6630: cell count [10, 29]
active: growth inhibition [4] 85% | AC50 [13] 23.5 µM

O=C(NC(Nc1ccc([N+](=O)[O-])cc1)C(Cl)(Cl)Cl)c1cccc(Cl)c1 (stereo not drawn)
inactive: growth inhibition [1] 17% | inhibition [2] -2% | inhibition [3] 0% | outcome [5] | outcome [6] | outcome [7] | outcome [8]
active: growth inhibition [4] 92%

N#Cc1ccc2c(c1)CN(CCC1CCC(NC(=O)/C=C/c3c[nH]c4ccccc34)CC1)CC2 (stereo not drawn)
inactive: growth inhibition [1] 24% and 27% | inhibition [2] 10% and 20% | inhibition [3] -3% and -9% | outcome [5] | outcome [6] | outcome [7] | outcome [8]
active: growth inhibition [4] 92% and 97%

Fc1ccccc1COc1ccc(Nc2ncnc3ccc(I)cc23)cc1Cl
inactive: growth inhibition [1] 37% | inhibition [2] 17% | inhibition [3] -4% | outcome [5] | outcome [6] | outcome [7] | outcome [8]
active: growth inhibition [4] 90%

Cc1cnc(N)c(/C=C/c2cncc(C(=O)NCCc3ccc(Cl)cc3Cl)c2)c1
inactive: inhibition [2] 2% | outcome [5] | outcome [6] | outcome [7] | outcome [8]
active: growth inhibition [1] 100%

O=C(Nc1cc(C(F)(F)F)cc(C(F)(F)F)c1)c1cc(Cl)ccc1O
1500 and 1040: cell count [10, 29]
0.581 and 1.23: fold change [10, 27]
-0.453: z-score [21, 31]
1480 and 1100: cell count [10, 28]
51.5%: viability [25]
inactive: inhibition [3] 2% | parasite load remaining [25] 0.02% | outcome [5] | outcome [6] | outcome [7] | outcome [8] | remaining activity [9] 120% | fold change [10, 26] 0.989 and 1.06 | z-score [21, 30] 0.314 | z-score [11] -0.7
active: growth inhibition [1] 98% | inhibition [2] 84% | growth inhibition [4] 90% | AC50 [12] 1.32 µM | AC50 [13] 0.59 µM | AC50 [14] 1.87 µM | AC50 [15] 1.48 µM | AC50 [16] 1.86 µM | AC50 [17] 1.32 µM | AC50 [18] 0.209 µM | AC50 [19] 1.48 µM | IC50 [20] 2.63 µM

O=S(=O)(NCCN1CCCC1)c1cccc(-c2ccccc2CNC2Cc3ccccc3C2)c1
active: growth inhibition [1] 76% | growth inhibition [4] 99%
inactive: inhibition [2] 35% | inhibition [3] -3% | outcome [5] | outcome [6] | outcome [7] | outcome [8]

CS(=O)(=O)CCNCc1nc(-c2ccc3ncnc(Nc4ccc(OCc5cccc(F)c5)c(Cl)c4)c3c2)cs1
0.867: fold change [10, 27]
7820: cell count [10, 29]
active: growth inhibition [4] 98%
7720: cell count [10, 28]
inactive: growth inhibition [1] 34% | inhibition [2] 8% | inhibition [3] -3% | outcome [5] | outcome [6] | outcome [7] | outcome [8] | remaining activity [9] 122% | fold change [10, 26] 0.987 | z-score [11] -0.46
